Source: PubChem BioAssay (EPA / NIEHS)
Results filed as inconclusive are left out. Calls of active or inactive are those of the source. Rule for the calls, unless noted: active = hit-call score of the fitted dose curve at least 0.9, where 1 is the maximum; inconclusive = response in the unintended direction; inactive = score below 0.9.

Assays:
[1] = target: Steroid hormone receptor ERR1 (Homo sapiens) (UniProt P11474); experiment: ATG_ERRa_TRANS: Attagene TRANS-FACTORIAL HepG2 Assay for human Estrogen-Related Receptor alpha (ERRa) (AID 2282971); details: HepG2 Attagene TRANS reporter, ERRa transactivation
Sequence of Steroid hormone receptor ERR1 (Homo sapiens) (P11474 whole entry, looked up, the tested form may be a part): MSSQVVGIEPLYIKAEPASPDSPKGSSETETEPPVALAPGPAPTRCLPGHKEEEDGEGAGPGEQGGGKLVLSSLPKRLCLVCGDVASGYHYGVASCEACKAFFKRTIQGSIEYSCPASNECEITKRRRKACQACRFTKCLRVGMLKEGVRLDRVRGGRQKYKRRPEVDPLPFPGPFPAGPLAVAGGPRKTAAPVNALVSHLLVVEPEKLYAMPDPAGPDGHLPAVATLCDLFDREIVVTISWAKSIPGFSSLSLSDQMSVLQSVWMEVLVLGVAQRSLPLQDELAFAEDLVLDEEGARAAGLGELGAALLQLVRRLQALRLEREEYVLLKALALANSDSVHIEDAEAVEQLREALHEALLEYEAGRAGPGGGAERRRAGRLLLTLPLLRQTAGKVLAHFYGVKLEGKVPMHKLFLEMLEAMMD
Procedure, shortened: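 HepG2 cells transiently transfected with GAL4-UAS reporter units and chimeric NR-Gal4 constructs; after 24 hour compound incubation, reporter mRNA quantified by RT-PCR, fluorescent labelling and capillary electrophoresis, gain of signal versus DMSO.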

[2] = target: X-box-binding protein 1 (Homo sapiens) (UniProt P17861); experiment: ATG_Xbp1_CIS: Attagene CIS-FACTORIAL HepG2 Assay for human X-box Binding Protein 1 (XBP1) (AID 2282972; active = hit-call score of the fitted dose curve at least 0.9, where 1 is the maximum; inactive = score below 0.9); details: HepG2 XBP1 cis-element reporter, Attagene multiplex; actives raise or lower the signal
Procedure, shortened: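 After a 24-hour chemical exposure of HepG2 cells carrying cis-regulated reporters, reporter mRNA levels are assessed. Quantification uses RT-PCR, 6-FAM labelling and capillary electrophoresis. Gain- or loss-of-signal is fitted against DMSO.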

[3] = ATG_M_19_TRANS: Attagene TRANS-FACTORIAL HepG2 Assay for M19 Transcription Factor (Internal Marker) (AID 2282974); details: HepG2 Attagene TRANS-FACTORIAL M19 internal marker reporter
Procedure, shortened: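 24 h chemical exposure of transiently transfected HepG2 (MRTU library). RNA → oligo(dT) RT → PCR → 6-FAM labelling → HpaI cut → CE fluorescence. Positive-direction fit vs DMSO baseline; background internal-marker readout.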

[4] = target: Glucocorticoid receptor (Homo sapiens) (UniProt P04150); experiment: ATG_GR_TRANS: Attagene TRANS-FACTORIAL HepG2 Assay for human Glucocorticoid Receptor (GR) (AID 2282978); details: HepG2 Attagene TRANS GR reporter, mRNA transcription;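 note: activators score as hits since higher reporter transcript over DMSO is fitted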
Sequence of Glucocorticoid receptor (Homo sapiens) (P04150 whole entry, looked up, the tested form may be a part): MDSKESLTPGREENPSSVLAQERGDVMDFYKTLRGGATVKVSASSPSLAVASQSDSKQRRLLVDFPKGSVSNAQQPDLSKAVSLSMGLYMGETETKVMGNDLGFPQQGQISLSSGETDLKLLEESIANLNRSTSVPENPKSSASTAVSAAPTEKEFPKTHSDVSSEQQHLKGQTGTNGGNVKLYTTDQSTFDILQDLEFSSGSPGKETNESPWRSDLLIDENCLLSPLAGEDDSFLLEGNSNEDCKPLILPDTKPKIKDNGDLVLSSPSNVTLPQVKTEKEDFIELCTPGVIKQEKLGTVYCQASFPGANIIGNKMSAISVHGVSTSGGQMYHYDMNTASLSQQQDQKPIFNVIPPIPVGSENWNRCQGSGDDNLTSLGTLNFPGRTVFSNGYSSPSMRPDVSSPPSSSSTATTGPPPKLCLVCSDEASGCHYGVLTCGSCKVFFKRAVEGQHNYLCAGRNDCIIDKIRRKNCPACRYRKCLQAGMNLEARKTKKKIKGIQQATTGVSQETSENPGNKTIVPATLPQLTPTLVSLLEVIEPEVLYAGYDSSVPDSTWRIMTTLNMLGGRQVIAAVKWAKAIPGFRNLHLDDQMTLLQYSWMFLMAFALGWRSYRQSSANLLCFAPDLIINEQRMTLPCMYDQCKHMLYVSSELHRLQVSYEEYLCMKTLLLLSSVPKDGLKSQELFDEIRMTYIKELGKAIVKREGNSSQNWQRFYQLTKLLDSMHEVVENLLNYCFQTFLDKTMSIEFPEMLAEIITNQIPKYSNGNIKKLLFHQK
Procedure, shortened: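 Transient MRTU transfection of HepG2 (GAL4-UAS reporters, exogenous NR-GAL4 chimeras), 24 h dosing. Readout: reporter transcript via RT-PCR + capillary electrophoresis fluorescence. Positive direction vs DMSO baseline.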

[5] = target: Bile acid receptor (Homo sapiens) (UniProt Q96RI1); experiment: ATG_FXR_TRANS: Attagene TRANS-FACTORIAL HepG2 Assay for Farnesoid X Receptor (FXR) (AID 2282979); details: HepG2 Attagene TRANS FXR-GAL4 reporter transcription;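 note: hits raise reporter mRNA above DMSO so AC50 marks FXR activation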
Procedure, shortened: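 HepG2 cells were transiently transfected with GAL4-UAS reporters driven by chimeric NR-Gal4 proteins and dosed for 24 h. Reporter mRNA was quantified by RT-PCR, fluorescent labelling, HpaI digestion and capillary electrophoresis, with gain of signal scored versus DMSO.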

[6] = target: Oxysterols receptor LXR-alpha (Homo sapiens) (UniProt Q13133); experiment: ATG_LXRa_TRANS: Attagene TRANS-FACTORIAL HepG2 Assay for human Liver X Receptor alpha (LXRa) (AID 2282980); details: HepG2 Attagene TRANS reporter, LXRa transactivation
Sequence of Oxysterols receptor LXR-alpha (Homo sapiens) (Q13133 whole entry, looked up, the tested form may be a part): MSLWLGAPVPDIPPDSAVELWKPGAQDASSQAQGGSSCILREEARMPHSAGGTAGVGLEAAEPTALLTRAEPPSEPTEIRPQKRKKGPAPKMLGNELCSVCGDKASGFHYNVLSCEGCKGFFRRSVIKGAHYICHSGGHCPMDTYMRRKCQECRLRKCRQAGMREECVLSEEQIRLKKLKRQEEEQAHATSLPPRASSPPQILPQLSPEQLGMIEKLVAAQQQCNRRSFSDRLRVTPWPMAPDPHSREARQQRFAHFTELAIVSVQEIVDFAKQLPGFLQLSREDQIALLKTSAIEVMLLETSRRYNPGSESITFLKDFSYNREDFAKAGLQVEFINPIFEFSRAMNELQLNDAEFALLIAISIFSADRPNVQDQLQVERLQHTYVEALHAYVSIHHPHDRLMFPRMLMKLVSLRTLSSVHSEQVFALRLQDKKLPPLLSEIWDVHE
Procedure, shortened: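 HepG2 cells transiently transfected with GAL4-UAS reporter units for chimeric NR-Gal4 proteins, exposed to chemicals for 24 h. Reporter mRNA quantified by RT-PCR and capillary electrophoresis; gain of signal fitted relative to DMSO.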

[7] = target: Oxysterols receptor LXR-beta (Homo sapiens) (UniProt P55055); experiment: ATG_LXRb_TRANS: Attagene TRANS-FACTORIAL HepG2 Assay for human Liver X Receptor beta (LXRb) (AID 2282981); details: HepG2 Attagene TRANS GAL4-LXRb reporter, mRNA
Sequence of Oxysterols receptor LXR-beta (Homo sapiens) (P55055 whole entry, looked up, the tested form may be a part): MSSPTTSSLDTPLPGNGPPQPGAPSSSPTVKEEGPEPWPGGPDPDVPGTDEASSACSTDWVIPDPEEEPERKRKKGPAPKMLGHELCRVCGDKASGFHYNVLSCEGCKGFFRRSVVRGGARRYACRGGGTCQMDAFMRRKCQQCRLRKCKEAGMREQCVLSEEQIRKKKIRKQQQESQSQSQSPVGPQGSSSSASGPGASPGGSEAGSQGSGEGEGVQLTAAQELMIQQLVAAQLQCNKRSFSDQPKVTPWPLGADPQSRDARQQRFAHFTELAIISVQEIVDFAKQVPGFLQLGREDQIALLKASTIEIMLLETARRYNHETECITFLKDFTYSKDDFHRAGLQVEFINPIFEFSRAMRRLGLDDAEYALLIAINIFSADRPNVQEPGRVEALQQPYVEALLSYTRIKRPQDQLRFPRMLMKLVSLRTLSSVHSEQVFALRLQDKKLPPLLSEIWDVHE
Procedure, shortened: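 Gain-of-signal mRNA reporter endpoint, DMSO as negative control. Transiently transfected HepG2 cells carrying the NR-Gal4 chimera and GAL4-UAS reporter units were treated 24 h; transcripts quantified by RT-PCR and capillary electrophoresis fluorescence.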

[8] = target: Hepatocyte nuclear factor 4-alpha (Homo sapiens) (UniProt P41235); experiment: ATG_HNF4a_TRANS: Attagene TRANS-FACTORIAL HepG2 Assay for human Hepatocyte Nuclear Factor 4 alpha (HNF4a) (AID 2282982); details: HepG2 HNF4a transactivation reporter, mRNA readout
Procedure, shortened: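 Gain-of-signal mRNA induction, relative to DMSO vehicle, was read after 24 h compound treatment of HepG2 cells bearing transfected GAL4-UAS reporters. Detection used RT-PCR, 6-FAM primer extension and capillary electrophoresis.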

[9] = ATG_M_32_TRANS: Attagene TRANS-FACTORIAL HepG2 Assay for M32 Transcription Factor (Internal Marker) (AID 2282984); details: HepG2 Attagene TRANS M32 internal marker reporter
Procedure, shortened: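 Capillary electrophoresis of 6-FAM-labelled reporter fragments gives the signal; data fitted for gain over DMSO negative control. Source: HepG2 cells bearing transient multiple reporter transcription units, 24 h exposure.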

[10] = target: Transcriptional activator Myb (Homo sapiens) (UniProt P10242); experiment: ATG_Myb_CIS: Attagene CIS-FACTORIAL HepG2 Assay for human Myeloblastosis (Myb) Proto-Oncogene Transcription Factor (AID 2282986; active = hit-call score of the fitted dose curve at least 0.9, where 1 is the maximum; inactive = score below 0.9); details: HepG2 Attagene CIS-FACTORIAL Myb reporter transcription; actives raise or lower the signal
Sequence of Transcriptional activator Myb (Homo sapiens) (P10242 whole entry, looked up): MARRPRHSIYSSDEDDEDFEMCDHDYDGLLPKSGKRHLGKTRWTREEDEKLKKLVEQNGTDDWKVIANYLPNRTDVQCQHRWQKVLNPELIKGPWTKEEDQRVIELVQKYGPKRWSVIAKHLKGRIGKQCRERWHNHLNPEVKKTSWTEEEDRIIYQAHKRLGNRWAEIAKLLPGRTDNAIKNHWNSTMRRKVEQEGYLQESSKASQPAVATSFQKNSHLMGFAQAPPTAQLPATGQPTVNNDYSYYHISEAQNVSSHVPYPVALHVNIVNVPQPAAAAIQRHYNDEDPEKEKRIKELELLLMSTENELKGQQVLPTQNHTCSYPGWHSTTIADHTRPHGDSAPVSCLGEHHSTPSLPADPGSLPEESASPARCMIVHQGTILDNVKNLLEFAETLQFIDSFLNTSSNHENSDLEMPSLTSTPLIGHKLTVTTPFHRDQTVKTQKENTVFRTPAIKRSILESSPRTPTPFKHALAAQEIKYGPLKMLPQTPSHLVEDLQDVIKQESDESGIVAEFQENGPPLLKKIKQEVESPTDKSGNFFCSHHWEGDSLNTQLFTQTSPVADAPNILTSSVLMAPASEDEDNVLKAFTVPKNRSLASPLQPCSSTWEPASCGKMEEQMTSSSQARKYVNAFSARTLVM
Procedure, shortened: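 HepG2, transient MRTU transfection (cis-element promoters, endogenous TF activity), 24 h compound exposure. Readout: reporter mRNA via RT-PCR, 6-FAM labeling, HpaI digest, capillary electrophoresis. Gain/loss fit vs DMSO.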

[11] = target: Nuclear respiratory factor 1 (Homo sapiens) (UniProt Q16656); experiment: ATG_NRF1_CIS: Attagene CIS-FACTORIAL HepG2 Assay for human Nuclear Respiratory Factor 1 (NRF1) Orphan Gene (AID 2282987; active = hit-call score of the fitted dose curve at least 0.9, where 1 is the maximum; inactive = score below 0.9); details: HepG2 NRF1 cis-element reporter, Attagene multiplex; actives raise or lower the signal
Sequence of Nuclear respiratory factor 1 (Homo sapiens) (Q16656 whole entry, looked up): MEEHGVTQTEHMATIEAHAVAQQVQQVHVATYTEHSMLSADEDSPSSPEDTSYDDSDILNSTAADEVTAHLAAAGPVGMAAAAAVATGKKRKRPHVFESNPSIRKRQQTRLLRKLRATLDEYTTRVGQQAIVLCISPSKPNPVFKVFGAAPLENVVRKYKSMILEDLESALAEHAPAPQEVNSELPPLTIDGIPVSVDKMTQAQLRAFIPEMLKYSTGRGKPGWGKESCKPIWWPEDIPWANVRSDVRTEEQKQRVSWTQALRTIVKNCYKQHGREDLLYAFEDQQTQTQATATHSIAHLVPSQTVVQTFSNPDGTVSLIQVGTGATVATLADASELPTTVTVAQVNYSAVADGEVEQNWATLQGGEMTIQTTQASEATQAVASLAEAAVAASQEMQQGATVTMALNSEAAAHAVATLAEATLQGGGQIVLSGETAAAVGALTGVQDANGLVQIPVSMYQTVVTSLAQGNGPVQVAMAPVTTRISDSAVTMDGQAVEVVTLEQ
Procedure, shortened: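 Endogenous NRF1-driven reporter transcription measured in transiently transfected human HepG2 liver cells. Readout: reporter mRNA by RT-PCR and capillary electrophoresis with fluorescence detection, 24 h post-dosing. Gain or loss of signal fitted relative to DMSO baseline.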

[12] = ATG_NFI_CIS: Attagene CIS-FACTORIAL HepG2 Assay for human Nuclear Factor I (NFI) (AID 2282989; active = hit-call score of the fitted dose curve at least 0.9, where 1 is the maximum; inactive = score below 0.9); details: HepG2 cis-regulatory reporter, NFI response element transcription; actives raise or lower the signal
Procedure, shortened: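 Endogenous TF activity in HepG2 cells transiently transfected with cis-element-driven multiplexed reporter units, read 24 h after dosing. Reporter mRNA quantified by RT-PCR, 6-FAM labelling, HpaI digestion and capillary electrophoresis; bidirectional fit versus DMSO.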

[13] = target: Myc proto-oncogene protein (Homo sapiens) (UniProt P01106); experiment: ATG_Myc_CIS: Attagene CIS-FACTORIAL HepG2 Assay for human Myelocytomatosis (Myc) Proto-Oncogene Transcription Factor (AID 2282990; active = hit-call score of the fitted dose curve at least 0.9, where 1 is the maximum; inactive = score below 0.9); details: HepG2, Attagene cis-reporter transcription factor activity; actives raise or lower the signal
Sequence of Myc proto-oncogene protein (Homo sapiens) (P01106 whole entry, looked up): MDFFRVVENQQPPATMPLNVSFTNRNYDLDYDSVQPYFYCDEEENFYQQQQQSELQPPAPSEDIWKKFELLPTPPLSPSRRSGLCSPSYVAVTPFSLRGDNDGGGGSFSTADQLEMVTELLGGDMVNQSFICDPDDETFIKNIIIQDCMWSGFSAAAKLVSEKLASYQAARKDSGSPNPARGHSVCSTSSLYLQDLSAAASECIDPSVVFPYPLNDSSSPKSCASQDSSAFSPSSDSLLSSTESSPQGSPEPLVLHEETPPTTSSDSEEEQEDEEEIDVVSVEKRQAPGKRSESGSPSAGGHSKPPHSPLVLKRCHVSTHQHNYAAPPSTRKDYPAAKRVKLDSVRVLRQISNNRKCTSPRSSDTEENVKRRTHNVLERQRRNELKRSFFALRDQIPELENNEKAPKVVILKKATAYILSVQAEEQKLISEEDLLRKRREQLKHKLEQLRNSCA
Procedure, shortened: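 Transiently transfected HepG2 cells bearing cis-promoter reporter units for endogenous transcription factors; 24 h exposure. Reporter mRNA measured by RT-PCR, 6-FAM primer extension, HpaI cut and capillary electrophoresis; bidirectional fit relative to DMSO.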

[14] = ATG_NRF2_ARE_CIS: Attagene CIS-FACTORIAL HepG2 Assay for human Nuclear Factor Erythroid 2 Related Factor 2 (NFR2) response to Antioxidant Response Elements (ARE) (AID 2282992; active = hit-call score of the fitted dose curve at least 0.9, where 1 is the maximum; inactive = score below 0.9); details: HepG2 Attagene ARE/NRF2 reporter, transcription factor activity; actives raise or lower the signal
Procedure, shortened: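 Cis-factorial assay: transfected HepG2 reporter library, 24 h dosing, mRNA readout via RT-PCR/CE; DMSO-referenced bidirectional analysis.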

[15] = ATG_GAL4_TRANS: Attagene TRANS-FACTORIAL HepG2 Assay for GAL4 (Internal Marker) (AID 2282976); details: HepG2 Attagene TRANS GAL4 internal marker reporter
Procedure, shortened: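 Background-control readout: GAL4-UAS reporter transcript in transiently transfected HepG2 cells after 24 h compound exposure. Measured by RT-PCR, 6-FAM primer extension, HpaI digest and capillary electrophoresis; gain-of-signal fit versus DMSO.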

[16] = target: Estrogen-related receptor gamma (Homo sapiens) (UniProt P62508); experiment: ATG_ERRg_TRANS: Attagene TRANS-FACTORIAL HepG2 Assay for human Estrogen-Related Receptor gamma (ERRg) (AID 2282977); details: HepG2 Attagene TRANS reporter, ERRg transactivation;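 note: hits increase reporter signal over DMSO so potencies reflect activators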
Sequence of Estrogen-related receptor gamma (Homo sapiens) (P62508 whole entry, looked up, the tested form may be a part): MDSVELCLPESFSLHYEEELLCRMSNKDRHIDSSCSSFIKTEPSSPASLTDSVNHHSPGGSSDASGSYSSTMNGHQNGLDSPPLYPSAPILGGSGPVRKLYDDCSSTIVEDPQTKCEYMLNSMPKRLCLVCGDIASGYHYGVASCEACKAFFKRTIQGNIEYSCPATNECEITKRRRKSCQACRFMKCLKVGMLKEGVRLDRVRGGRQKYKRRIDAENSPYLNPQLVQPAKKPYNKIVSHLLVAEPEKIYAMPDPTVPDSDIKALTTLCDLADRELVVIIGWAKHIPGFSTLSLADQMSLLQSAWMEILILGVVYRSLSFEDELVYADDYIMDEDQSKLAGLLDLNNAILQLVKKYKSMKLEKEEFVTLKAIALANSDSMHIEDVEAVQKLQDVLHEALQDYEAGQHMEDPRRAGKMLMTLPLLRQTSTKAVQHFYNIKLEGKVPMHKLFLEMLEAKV
Procedure, shortened: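 HepG2 cells transiently transfected with multiplexed GAL4-UAS reporter units and chimeric NR-Gal4 constructs were exposed to test chemicals for 24 h. Reporter mRNA was measured by RT-PCR, 6-FAM primer extension, HpaI digestion and capillary electrophoresis; gain-of-signal versus DMSO.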

[17] = ATG_M_06_TRANS: Attagene TRANS-FACTORIAL HepG2 Assay for M06 Transcription Factor (Internal Marker) (AID 2282983); details: HepG2 Attagene TRANS M06 internal marker reporter
Procedure, shortened: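 HepG2 cells transiently transfected with GAL4-UAS multiple reporter units, dosed 24 h. Reporter RNA reverse-transcribed, PCR-amplified, 6-FAM-labeled, HpaI-digested and quantified by capillary electrophoresis; this internal-marker signal fitted upward relative to DMSO.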

[18] = target: Nuclear receptor subfamily 4 group A member 2 (Homo sapiens) (UniProt P43354); experiment: ATG_NURR1_TRANS: Attagene TRANS-FACTORIAL HepG2 Assay for human Nuclear Receptor Related Protein 1 (NURR1) (AID 2282985); details: HepG2 Attagene TRANS reporter, mRNA readout
Sequence of Nuclear receptor subfamily 4 group A member 2 (Homo sapiens) (P43354 whole entry, looked up): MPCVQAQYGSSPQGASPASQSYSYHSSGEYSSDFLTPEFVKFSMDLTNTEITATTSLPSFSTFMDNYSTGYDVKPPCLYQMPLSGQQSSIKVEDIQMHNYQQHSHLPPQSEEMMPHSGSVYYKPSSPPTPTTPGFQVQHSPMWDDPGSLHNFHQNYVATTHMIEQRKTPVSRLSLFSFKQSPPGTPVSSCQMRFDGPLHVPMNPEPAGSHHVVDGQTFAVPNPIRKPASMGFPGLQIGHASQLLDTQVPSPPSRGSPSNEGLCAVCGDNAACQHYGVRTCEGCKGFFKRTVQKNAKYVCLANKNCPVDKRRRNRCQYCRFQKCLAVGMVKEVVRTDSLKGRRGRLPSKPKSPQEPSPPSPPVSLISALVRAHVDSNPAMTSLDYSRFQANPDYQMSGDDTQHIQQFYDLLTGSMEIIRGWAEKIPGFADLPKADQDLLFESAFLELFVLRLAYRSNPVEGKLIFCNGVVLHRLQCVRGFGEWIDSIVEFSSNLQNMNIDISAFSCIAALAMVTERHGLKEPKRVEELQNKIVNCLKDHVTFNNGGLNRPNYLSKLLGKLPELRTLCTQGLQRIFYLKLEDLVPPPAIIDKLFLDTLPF
Procedure, shortened: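 HepG2 / transient MRTU transfection / 24 h compound exposure / RT-PCR + CE fluorescence of reporter mRNA / gain-of-signal vs DMSO.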

[19] = ATG_NF_kB_CIS: Attagene CIS-FACTORIAL HepG2 Assay for human Nuclear Factor Kappa B (NF-kB) (AID 2282991; active = hit-call score of the fitted dose curve at least 0.9, where 1 is the maximum; inactive = score below 0.9); details: HepG2 Attagene cis-factorial NF-kB reporter mRNA; actives raise or lower the signal
Procedure, shortened: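 Read-out: reporter transcript levels quantified by RT-PCR plus capillary electrophoresis of 6-FAM-labelled, HpaI-cut fragments. Transfected HepG2 cells, 24 h compound exposure, endogenous NF-kB-driven cis element; gain or loss scored versus DMSO.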

Measured: AC50

C=CC(=O)[O][Sn]([CH2]CCC)([CH2]CCC)[CH2]CCC
active: [2] 0.412 µM | [12] 0.179 µM | [14] 0.111 µM
not listed: [15] | [16] | [17] | [18] | [19]
inactive: all other assays above

O=c1[nH]c(=O)n(Cl)c(=O)n1Cl
not listed: [5] | [8] | [12] | [19]
inactive: all other assays above

N#Cc1ccc(Cl)cc1
not listed: [4] | [5] | [6] | [8] | [15]
inactive: all other assays above

O=C(Nc1ccc(Br)cc1)c1cc(Br)cc(Br)c1O
active: [2] 4.92 µM | [12] 2.27 µM | [14] 2.91 µM
not listed: [4] | [5]
inactive: all other assays above

CCC[N+](CCC)(CCC)CCC
inactive: [1] | [2] | [3] | [15] | [9] | [10] | [11] | [12] | [13] | [14]

Clc1cc(C(Cl)(Cl)Cl)cnc1Cl
active: [12] 44.8 µM | [13] 55.5 µM | [19] 8.56 µM
not listed: [4] | [6] | [9] | [15] | [17] | [18]
inactive: all other assays above

Cc1ccccc1OP(=O)(Oc1ccccc1C)Oc1ccccc1C
active: [2] 56.1 µM
inactive: [1] | [3] | [4] | [6] | [7] | [9] | [10] | [11] | [13]

CCCCS(=O)(=O)Cl
not listed: [5] | [6] | [12] | [16] | [17]
inactive: all other assays above

O=C(CCl)NCO
active: [14] 65.2 µM
not listed: [4] | [5] | [12] | [17]
inactive: all other assays above

C=CCN=C=S
not listed: [4] | [5] | [6] | [8] | [16] | [17] | [18]
inactive: all other assays above
